Data from ChEMBL document CHEMBL3988442, “University of Dundee, Small-Polar-MMV Screening Library” (2021).
Screen size: about 69,000 compounds; about 1,000 (1.4%) showed an effect of 50% or more. The full list was thinned out, with strong results kept by preference.

Test system: Leishmania donovani
Experiment: Leishmania intramacrophage assay
Format: functional, organism-based
Design: scale not given: in the data most compounds retested in dose-response had high values

## Cc1cc(C)c2c(c1)C(CC(=O)O)C(=O)N2 (stereo not given)
30.3 µM, […]
  Percent Effect: 12.49%

## Cc1ccc2nc(C)c(C)c(C(=O)NCCCn3ccnn3)c2c1
30.3 µM, […]
  Percent Effect: 16%

## CC(C)(C)c1n[nH]c(C2CN(Cc3nnc(C4CC4)o3)CCO2)n1 (stereo not given)
30 µM
  Percent Effect: 6.806%

## Cc1cc(C(=O)N2C[C@@H](CN(C)CCN(C)C)[C@@H](CO)C2)nc(C)n1
30.3 µM, […]
  Percent Effect: 0.2814%

## COc1ccc2cc(C(=O)N3CCCCC3CC(N)=O)[nH]c2c1 (stereo not given)
30 µM, 30.03 µM
  Percent Effect: 4.026%

## NC(=O)CN1CCC(NC(=O)Nc2nccs2)CC1
30 µM, 30.03 µM
  Percent Effect: -0.9986%

## CC(CNCc1ccncc1)Oc1ccccn1.Cl (stereo not given)
30 µM, 30.03 µM
  Percent Effect: 6.303%

## Cc1c(C)n(CC(O)CN2CCOCC2)c2c(Cl)cccc12.Cl (stereo not given)
30.3 µM, […]
  Percent Effect: -3.857%

## Cc1c(C)n(CC(O)CN2CCCCCC2)c2c(Cl)cccc12 (stereo not given)
30.3 µM, […]
  Percent Effect: -13.19%

## Cc1c(C)n(CC(O)CN2CCN(CCO)CC2)c2c(Cl)cccc12.Cl (stereo not given)
30.3 µM, […]
  Percent Effect: 50.22%

## O=C(C1CCOCC1)N1CC[C@H](O)[C@@H]1Cc1cccnc1
30.3 µM, […]
  Percent Effect: 25.33%

## Cc1noc(C)c1CN(C)c1ncnc2onc(C)c12
30.3 µM, […]
  Percent Effect: -10.33%

## O=C(c1cscn1)N1C[C@H](OCc2cccnc2)[C@H]2COC[C@H]21
30.3 µM, […]
  Percent Effect: -0.3632%

## COc1cccc(C(C(=O)O)N2CCC(Cn3cccn3)CC2)c1OC (stereo not given)
30.3 µM, […]
  Percent Effect: 3.274%

## CNc1nc(CNC(=O)Nc2cccc(Cl)c2OC)cs1
30 µM
  Percent Effect: 28.86%

## COc1c(Cl)cccc1NCc1csc(C)n1
30.3 µM, […]
  Percent Effect: -4.371%

## COc1c(Cl)cccc1NCc1csc(NC(C)=O)n1
30.3 µM, […]
  Percent Effect: 71.24%

## CCc1ccc(C(=O)N2CCCC2c2c(C)nn(C)c2OC)o1 (stereo not given)
30.3 µM, […]
  Percent Effect: 16.94%

## O=C(c1ccccn1)N1C[C@@H]2CC[C@H](C1)N(C(=O)Cc1cccs1)C2
30.3 µM, […]
  Percent Effect: -16.24%

## COc1ccc(-c2ccnc3nc(N4CCCCC4)[nH]c(=O)c23)cc1
30.3 µM, […]
  Percent Effect: 8.173%

## COc1ccc(-c2ccnc3nc(N4CCCC4)[nH]c(=O)c23)cc1OC
30.3 µM, […]
  Percent Effect: 26.43%

## COc1ccccc1-c1ccnc2nc(N3CCCCC3)[nH]c(=O)c12
30.3 µM, […]
  Percent Effect: 64.29%

## CCCN1CCCC1Cn1nc(C)cc1C (stereo not given)
30 µM
  Percent Effect: 21.44%

## O=S(=O)(c1ccccc1Br)N1CCC2(CC1)OCCS2
30.3 µM, […]
  Percent Effect: -12.48%

## CCCN1CCN(CC(O)c2ccc(OC(F)(F)F)cc2)CC1 (stereo not given)
30.3 µM, […]
  Percent Effect: 27.81%

## OCCN1CCN(CC(O)c2ccc(OC(F)(F)F)cc2)CC1 (stereo not given)
30.3 µM, […]
  Percent Effect: 19.69%

## COCCN1CCN(CC(O)c2ccc(OC(F)(F)F)cc2)CC1 (stereo not given)
30.3 µM, […]
  Percent Effect: 52.28%

## Cc1nc(CCN(C)C(=O)CN2CCCCCC2)no1
30.3 µM, […]
  Percent Effect: 28.54%

## CC(C)(C)NC(=O)NC(=O)CNc1c(F)cccc1N1CCCC1
30.3 µM, […]
  Percent Effect: 14.38%

## CCCn1nc2c(cc1=O)CN(c1ncnc3ccsc13)CC2
30.3 µM, […]
  Percent Effect: 56.14%

## CCn1nc2c(cc1=O)CN(c1ncnc3ccsc13)CC2
30.3 µM, […]
  Percent Effect: 42.12%

## Cn1nc2c(cc1=O)CN(c1ncnc3ccsc13)CC2
30.3 µM, […]
  Percent Effect: 15.92%

## Cc1nc([C@@H]2C[C@@H]3CCN(C(=O)c4ccnnc4)C[C@H]3O2)sc1C
30 µM, 30.03 µM
  Percent Effect: 6.612%

## CCN1C[C@H]2CCN(C(=O)NC3CCCC3)CC[C@H]2S1(=O)=O
30 µM, 30.03 µM
  Percent Effect: -4.578%

## CNC(=O)C1Cn2ccnc2C2(CCN(Cc3cccc(C)n3)CC2)O1.O=C(O)C(F)(F)F (stereo not given)
30 µM, 30.03 µM
  Percent Effect: -9.841%

## NCC1CCCN(c2nc(-c3ccccc3)nc3c2CCNCC3)C1 (stereo not given)
30.3 µM, […]
  Percent Effect: 17.41%

## N#CC1CCCN(c2nc(-c3ccccc3)nc3c2CCNCC3)C1 (stereo not given)
30 µM, 30.03 µM
  Percent Effect: 83.36%

## NCC1CN(c2nc(-c3ccccc3)nc3c2CCNCC3)CCO1 (stereo not given)
30 µM, 30.03 µM
  Percent Effect: 6.18%

## CCOCCCNC(=O)c1cc(Br)c2c(c1)OCCO2
30.3 µM, […]
  Percent Effect: 32.12%

## CCC(C)(C)NC(=O)Cn1nc(C)nc1-c1ccccc1
30.3 µM, […]
  Percent Effect: -5.337%

## CC1(C)CNC(=O)c2nc(CCN3CCC(O)CC3)[nH]c2C1
30.3 µM, […]
  Percent Effect: -12%

## O=C1[C@@H]2CN(Cc3cc4ccccc4o3)C[C@]2(C(=O)O)CN1CC1CC1
30.3 µM, […]
  Percent Effect: 10.9%

## CSCC[C@H](NC(C)=O)c1nc(CCc2ccccc2)n[nH]1
30.3 µM, […]
  Percent Effect: 10.23%

## NC(=O)c1ccccc1NC(=O)CCN1CCN(CCO)CC1
30.3 µM, […]
  Percent Effect: 10.76%

## CNC(=O)N1CC[C@@H]2CN(Cc3cccc(OC)c3)S(=O)(=O)[C@@H]2CC1
30.3 µM, […]
  Percent Effect: 61.69%

## O=C(Cn1ccc2ccc(Br)cc21)NC[C@@H]1CCCN2CCCC[C@H]12
30 µM, 30.03 µM
  Percent Effect: -30.69%

## COC(C)(C)CC(C)NCc1cc(-c2ccco2)on1 (stereo not given)
30.3 µM, […]
  Percent Effect: -19.81%

## CNC(=O)N1CC[C@@H]2CN(Cc3cccc(Cl)c3)S(=O)(=O)[C@@H]2CC1
30.3 µM, […]
  Percent Effect: 7.409%

## CCc1cc(N2CCC(NCCc3nc(C)c(C)s3)CC2)nc(C)n1
30.3 µM, […]
  Percent Effect: 22.72%

## CCN(C(=O)c1ccc(-n2ncc(C#N)c2N)cc1)C1CCCC1
30 µM, 30.03 µM
  Percent Effect: 36.15%

## CCn1c(N)nc2cc(C(=O)NCCc3ccncc3)cnc21
30.3 µM, […]
  Percent Effect: 62.87%

## O=C(O)C(F)(F)F.O=C([C@H]1COC[C@H]2CN(CC3CCCC3)C[C@H]21)N1CCOCC1
30.3 µM, […]
  Percent Effect: 14.74%

## COc1cccc(N2CCC(N3CCOC(C(F)(F)F)C3)CC2)c1 (stereo not given)
30.3 µM, […]
  Percent Effect: 13.73%

## COc1ccc(C(C)NCc2ccnn2C)cc1Cn1cccn1 (stereo not given)
30.3 µM, […]
  Percent Effect: 30.62%

## CCN1C(=O)[C@H]2CN(Cc3cccnc3)C[C@H]2C12CCN(C(C)=O)CC2
30.3 µM, […]
  Percent Effect: 4.627%

## CC(C)SCC(=O)NCc1cc2n(n1)CCCN(C1CCCCC1)C2
30.3 µM, […]
  Percent Effect: 64.6%

## CCc1nc(C2CCCN2Cc2nc(CCOC)no2)no1 (stereo not given)
30 µM, 30.03 µM
  Percent Effect: 14.38%

## Cc1cc(Nc2ccccn2)nc(C2CCCN(CCO)C2)n1.O=CO (stereo not given)
30.3 µM, […]
  Percent Effect: 32.66%

## COc1cccc(CCC(=O)N2CCC[C@@H](N)[C@@H]2c2ccccc2F)c1.Cl
30.3 µM, […]
  Percent Effect: 36.93%

## COc1cc(C#N)ccc1OC12CCCN(CC1)C2 (stereo not given)
30.3 µM, […]
  Percent Effect: 20.92%

## CNC(=O)N1CC[C@H]2N(C)CC[C@@]2(C(=O)Nc2ccccc2)CC1
30 µM, 30.03 µM
  Percent Effect: 11.56%

## COc1ccccc1CNCc1nn(-c2ccccc2)c2c1CCC2
30.3 µM, […]
  Percent Effect: 72.37%

## Cc1ccc(SCCCNC(=O)c2cn([C@H]3CC[C@@H](N)CC3)nn2)cc1
30.3 µM, […]
  Percent Effect: 94.34%

## Cc1nc(C)n(CCNC2CCN(c3ncnc4c(C)csc34)CC2)n1
30.3 µM, […]
  Percent Effect: -18.48%

## CCCOc1ccccc1CCCNc1ncnc2oc(C)nc12
30.3 µM, […]
  Percent Effect: 83.62%

## FC(F)(F)COc1cccc(-c2nc3c([nH]2)CCNC3)c1
30.3 µM, […]
  Percent Effect: 27.16%

## Cn1ccnc1CN1CCC(F)(F)C2(CCN(c3cnccn3)C2)C1.O=C(O)C(F)(F)F (stereo not given)
30.3 µM, […]
  Percent Effect: -10.04%

## CCO[C@@H]1CO[C@@]2(CCCN(C(=O)c3ccc(OC)c(F)c3)C2)C1
30 µM, 30.03 µM
  Percent Effect: 6.334%

## Cc1cc(N2CCC(N(C)C(=O)c3ccc(C#N)cc3)CC2)nc(C)n1
30.3 µM, […]
  Percent Effect: 14.71%

## COCC(=O)N1CC(c2ccnc(Nc3cc(C(F)(F)F)ccn3)n2)C1
30.3 µM, […]
  Percent Effect: 23.24%

## O=C(c1cccnc1O)N1CCCN(c2cccnn2)CC1
30.3 µM, […]
  Percent Effect: 3.038%

## Cc1ncoc1C(=O)N1CCOC(CCCC(C)C)C1 (stereo not given)
30.3 µM, […]
  Percent Effect: -28.53%

## CS(=O)(=O)NC[C@]12COC[C@H]1CN(CCc1ccccc1)C2.O=C(O)C(F)(F)F
30.3 µM, […]
  Percent Effect: 17.9%

## CS(=O)(=O)NC[C@]12COC[C@H]1CN(CC1CCC1)C2.O=C(O)C(F)(F)F
30.3 µM, […]
  Percent Effect: 80.19%

## CS(=O)(=O)NC[C@]12COC[C@H]1CN(CC1CCCC1)C2.O=C(O)C(F)(F)F
30 µM, 30.03 µM
  Percent Effect: -6.018%

## O=C(Nc1cnccn1)[C@H]1CC[C@@H]2[C@@H](CCN2Cc2ccccn2)O1.O=C(O)C(F)(F)F
30.3 µM, […]
  Percent Effect: 28.13%

## CC(O)CCN(C)C(=O)Nc1cccc(F)c1 (stereo not given)
30.3 µM, […]
  Percent Effect: 1.493%

## c1ccc2ncc(CC3CCNCC3)cc2c1
30.3 µM, […]
  Percent Effect: -17.37%

## Clc1ccccc1C1(c2ccnc(C3CC3)n2)CCNCC1
30.3 µM, […]
  Percent Effect: 94.79%

## OC1(CN2CCC(Cc3ncccn3)CC2)CCOCC1
30.3 µM, […]
  Percent Effect: 5.693%

## Cl.Clc1ccccc1CN1CCc2nc(C3CCNCC3)ncc2C1
30.3 µM, […]
  Percent Effect: 3.749%

## Clc1ccccc1C1(c2ccnc(C3CCCC3)n2)CCNCC1
30.3 µM, […]
  Percent Effect: 99.4%

## Cl.Clc1cccnc1OC1CCNCC1
30.3 µM, […]
  Percent Effect: 14.95%

## Cl.Clc1ccccc1CN1CCc2nc(C3CCCNC3)ncc2C1 (stereo not given)
30.3 µM, […]
  Percent Effect: 6.249%

## Clc1ccccc1C1(c2ccnc(CC3CC3)n2)CCNCC1
30 µM, 30.03 µM
  Percent Effect: 93.39%

## Cl.Cl.c1ccc2c(c1)C(NC1CCCC1)CC21CCNCC1 (stereo not given)
30.3 µM, […]
  Percent Effect: 32.48%

## Cn1cc(-c2cnc(N3CCOCC3)nc2)cc1C(=O)N1CCCC1
30.3 µM, […]
  Percent Effect: 13.22%

## O=C(NCc1ccccc1-n1cccn1)N1CCC(N2CCCC2)C1 (stereo not given)
30 µM
  Percent Effect: 13.6%

## O=S(=O)(NC1=NCN(CCc2ccccc2)CN1)c1ccc(F)cc1
30.3 µM, […]
  Percent Effect: 1.728%

## CCc1cc(C(=O)N2CCC(C3CCN(c4ncccn4)CC3)C2)on1 (stereo not given)
30.3 µM, […]
  Percent Effect: 4.034%

## Cc1nc(NCCc2ccccc2)cc(C(=O)N2CCOCC2)n1
30.3 µM, […]
  Percent Effect: 21.35%

## CCn1c(-c2ccccc2)nn(CC(=O)NCCc2c[nH]cn2)c1=O
30.3 µM, […]
  Percent Effect: 22.36%

## Cc1cc(=O)c(C(=O)N(C)Cc2ccc(Cl)c(F)c2)c[nH]1
30.3 µM, […]
  Percent Effect: 24.44%

## Cc1cnn(C2CCCN(C(=O)c3cn4ccccc4n3)C2)c1 (stereo not given)
30 µM
  Percent Effect: -3.479%

## CCNC(=O)CN1CCN(Cc2nc3c(F)cccc3n2CC)CC1
30 µM
  Percent Effect: 25.75%

## Cn1cc(CCCN2CCN(Cc3cccc(O)c3)CC2)cn1
30.3 µM, […]
  Percent Effect: 7.791%

## Cc1nc(C)c(C)c(NCc2cnn3cccnc23)n1
30.3 µM, […]
  Percent Effect: 15.17%

## Cc1ccc(O)c(CNc2cccc(CN3CCSCC3)c2)n1
30.3 µM, […]
  Percent Effect: 6.923%

## Cc1nc(CN2C(=O)CCC23CCN(Cc2cccn2C)CC3)cs1.O=C(O)C(F)(F)F.O=C(O)C(F)(F)F
30.3 µM, […]
  Percent Effect: 2.496%

## N#CCCN(CC1CCOC1)Cn1ccc(-c2ccccc2)n1 (stereo not given)
30.3 µM, […]
  Percent Effect: 16.63%
